According to paper PMC5540273 (PLoS ONE, 2017):
Where “and” joins values, the source holds several entries; their conditions need not be identical. Identical values can stand only once. Like-named read-outs stand apart in the source and are kept apart here.

Assays:
EIF2AK1 = settings: concentration: 1 μM, replicates: in singlicate; n = 1
EPHA1 = settings: concentration: 1 μM, replicates: in singlicate, n = 1
EPHA2 = settings: concentration: 1 μM, replicates: in singlicate; n = 1
EPHA3 = settings: concentration: 1 μM, replicates: in singlicate, n = 1
EPHA4 = settings: concentration: 1 μM, replicates: in singlicate, n = 1
EPHA5 = settings: concentration: 1 μM, replicates: in singlicate; n = 1
EPHA6 = settings: concentration: 1 μM, replicates: in singlicate, n = 1
EPHA7 = settings: concentration: 1 μM, replicates: in singlicate; n = 1
EPHA8 = settings: concentration: 1 μM, replicates: in singlicate, n = 1
EPHB1 = settings: concentration: 1 μM, replicates: in singlicate, n = 1
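Note: KINOMEscan kinase panel screen.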

Row | Compound | %Inh (EIF2AK1) [%] | %Inh (EPHA1) [%] | %Inh (EPHA2) [%] | %Inh (EPHA3) [%] | %Inh (EPHA4) [%] | %Inh (EPHA5) [%] | %Inh (EPHA6) [%] | %Inh (EPHA7) [%] | %Inh (EPHA8) [%] | %Inh (EPHB1) [%] | %Inh (EPHA1; 1 µM) | %Inh (EPHA3; 1 µM) | %Inh (EPHA4; 1 µM) | %Inh (EPHA6; 1 µM) | %Inh (EPHA8; 1 µM) | %Inh (EPHB1; 1 µM)
1 | Cc1ccc(O)cc1Nc1cc(C(F)(F)F)nc2ccc(-c3ccncc3)cc12 [GW630823] | 0 | 6 | 17 | 0 | 5 | 3 | 5 | 88 | 68 | 12 | – | – | – | – | – | –
2 | Cl.Cl.c1ccc(-c2cc3ccncc3cc2OC2CCNCC2)cc1 [GSK1122999] | 13 | 11 | 13 | 0 | 9 | 0 | 12 | 5 | 13 | 25 | – | – | – | – | – | –
3 | CCc1nc(-c2cccc(N(C)S(=O)(=O)c3ccccc3)c2)c(-c2ccnc(Nc3ccc(N4CCN(C(C)=O)CC4)nc3)n2)s1 [GSK1645895] | 0 | 29 | 0 | 14 | 0 | 0 | 2 | 5 | 25 | 7 | – | – | – | – | – | –
4 | Nc1n[nH]c2nnc(-c3ccccc3)cc12 [SB-517389] | 13 | 9 | 4 | 0 | 14 | 0 | 0 | 8 | 15 | 9 | – | – | – | – | – | –
5 | FC(F)(F)c1ccc(-c2nn3ncccc3c2-c2ccnc(Nc3cccc(C(F)(F)F)c3)n2)cc1 [GW828205] | 0 | 34 | 19 | 0 | 81 | 0 | 78 | 0 | 0 | 2 | – | – | – | – | – | –
6 | Cn1ccc2ncnc(Oc3ccc(NC(=O)Nc4cccnc4)c(Cl)c3)c21 | 0 | 0 | 0 | 4 | 29 | 11 | 32 | 7 | 10 | 9 | – | – | – | – | – | –
7 | Clc1cccc(-c2nc(Nc3ccncc3)c3ccccc3n2)c1 [GW873004] | 0 | 100 | 38 | 0 | 5 | 0 | 0 | 15 | 18 | 19 | – | – | – | – | – | –
8 | CC(=O)Nc1n[nH]c2ncc(-c3ccccc3)cc12 [SB-548492] | 0 | 17 | 0 | 2 | 8 | 15 | 29 | 0 | 32 | 15 | – | – | – | – | – | –
9 | Nc1nc(-c2ccccn2)c(-c2ccnc3ccccc23)s1 [GW548057] | 0 | 6 | 0 | 15 | 0 | 0 | 6 | 13 | 20 | 5 | – | – | – | – | – | –
10 | O=C(CCO)NCCn1ccc2ncnc(Nc3ccc(Oc4cccc(C(F)(F)F)c4)c(Cl)c3)c21 | 0 | 0 | 0 | 0 | 0 | 0 | 0 | 0 | 0 | 0 | – | – | – | – | – | –
11 | Cl.Cn1ccc(-c2cccc(Nc3ccnc4cc(-c5nccs5)ccc34)c2)n1 [GW525701] | 0 | 25 | 0 | 100 | 0 | 0 | 0 | 6 | 7 | 14 | – | – | – | – | – | –
12 | C[C@H]1CC[C@@H](C(=O)Nc2ccccc2)CN1c1cc(-c2ccc3c(N)n[nH]c3c2)nc(N)n1 [GSK2283293] | 10 | 0 | 11 | 0 | 3 | 0 | 15 | 6 | 23 | 22 | – | – | – | – | – | –
13 | OCCOCCn1ccc2ncnc(Nc3ccc(Oc4cccc(Cl)c4)c(Cl)c3)c21 | 0 | 0 | 1 | 0 | 0 | 0 | 0 | 0 | 0 | 2 | – | – | – | – | – | –
14 | CC(C)N1CCC(n2cnc(-c3ccc(F)cc3)c2-c2ccnc(N)n2)CC1 [SB-223132] | 0 | 28 | 46 | 0 | 0 | 0 | 0 | 0 | 17 | 0 | – | – | – | – | – | –
15 | CCc1nc(-c2cccc(C)c2)c(-c2ccnc(NC(=O)c3ccccc3)c2)s1 | 15 | 0 | 0 | 4 | 32 | 28 | 45 | 12 | 15 | 14 | – | – | – | – | – | –
16 | FC(F)(F)c1ccc(-c2cc(-c3c[nH]nc3-c3ccccn3)ccn2)cc1 [GW599550] | 100 | 2 | 0 | 13 | 0 | 0 | 0 | 5 | 9 | 30 | – | – | – | – | – | –
17 | O=C(Nc1ccccc1)Nc1ccc(Oc2ccc3nccn3n2)cc1 | 0 | 31 | 25 | 0 | 0 | 0 | 0 | 3 | 23 | 13 | – | – | – | – | – | –

Row | Compound | %Inh (EIF2AK1) [%] | %Inh (EPHA1) [%] | %Inh (EPHA2) [%] | %Inh (EPHA3) [%] | %Inh (EPHA4) [%] | %Inh (EPHA5) [%] | %Inh (EPHA6) [%] | %Inh (EPHA7) [%] | %Inh (EPHA8) [%] | %Inh (EPHB1) [%] | %Inh (EPHA1; 1 µM) | %Inh (EPHA3; 1 µM) | %Inh (EPHA4; 1 µM) | %Inh (EPHA6; 1 µM) | %Inh (EPHA8; 1 µM) | %Inh (EPHB1; 1 µM)
18 | Cl.c1ccc(Cn2ncc3cc(Nc4ncnc5ccccc45)ccc32)cc1 [GW273749] | 0 | 28 | 0 | 0 | 4 | 0 | 0 | 7 | 17 | 0 | – | – | – | – | – | –
19 | C[C@@H]1CCN(C(=O)CO)C[C@@H]1N(C)c1ncnc2[nH]ccc12 | 5 | 8 | 0 | 0 | 0 | 2 | 0 | 0 | 0 | 9 | – | – | – | – | – | –
20 | O=C(Nc1ccccc1F)NC1CCN(c2ccnc(Nc3ccc(F)cc3)n2)C1 (stereo not shown) [GSK1379722] | 0 | 0 | 8 | 0 | 0 | 0 | 4 | 5 | 14 | 11 | – | – | – | – | – | –
21 | COc1ccc(-c2nc3n(c2-c2ccncc2)CCC3)cc1 [SKF-104493] | 0 | – | 0 | – | – | 0 | – | 0 | – | – | 18% and 0% | 0% and 18% | 0% and 17% | 10% and 7% | 8% and 0% | 0% and 22%
22 | Clc1cc(Nc2ncnc3cc[nH]c23)ccc1OCc1ccccn1 | 3 | 11 | 12 | 0 | 24 | 14 | 27 | 1 | 0 | 1 | – | – | – | – | – | –
23 | Fc1cccc(COc2ccc(Nc3ncnc4cc[nH]c34)cc2Cl)c1 | 23 | 2 | 15 | 0 | 18 | 20 | 7 | 4 | 1 | 9 | – | – | – | – | – | –
24 | Cc1cccc(-c2nc(Nc3ccc4[nH]nnc4c3)c3ccccc3n2)n1 [GW867587] | 0 | 0 | 0 | 0 | 0 | 0 | 0 | 0 | 0 | 6 | – | – | – | – | – | –
25 | CCC(CC)(CC)n1cnc2c(N)ncnc21 [SKF-97620] | 30 | 0 | 100 | 11 | 15 | 0 | 16 | 22 | 23 | 9 | – | – | – | – | – | –
26 | Fc1ccc(-c2ncn(CCCNCc3ccccc3)c2-c2ccncc2)cc1 | 0 | 4 | 10 | 0 | 6 | 7 | 23 | 0 | 19 | 15 | – | – | – | – | – | –
27 | Cl.c1ccc(Cn2ccc3cc(Nc4ncnc5ccccc45)ccc32)cc1 [GW275568] | 5 | 7 | 1 | 40 | 0 | 0 | 0 | 10 | 20 | 4 | – | – | – | – | – | –
28 | CN1c2ccc(-c3ccc(C(=O)NCCO)cc3)cc2-c2[nH]ncc2S1(=O)=O | 0 | 11 | 27 | 14 | 14 | 19 | 22 | 3 | 0 | 7 | – | – | – | – | – | –
29 | Nc1nc(-c2ccc3c(N)n[nH]c3c2)cc(N2CCCCC2)n1 [GSK2228768] | 0 | 0 | 0 | 0 | 3 | 0 | 0 | 0 | 0 | 9 | – | – | – | – | – | –
30 | Cl.O=S(=O)(c1cccc(F)c1)c1ccc(Nc2ncnc3cc(Br)sc23)cc1Cl [GSK306886] | 0 | 9 | 9 | 14 | 19 | 0 | 16 | 2 | 2 | 10 | – | – | – | – | – | –
31 | O=C(c1ccc(-c2cc(-c3c[nH]nc3-c3ccccn3)ccn2)cc1)N1CCCC1 [GW792479] | 0 | 56 | 21 | 1 | 13 | 36 | 2 | 9 | 19 | 5 | – | – | – | – | – | –
32 | COc1ccc(-c2oc3ncnc(N)c3c2-c2ccc(OC)cc2)cc1 [SB-589132] | 3 | 70 | 19 | 0 | 32 | 0 | 50 | 0 | 9 | 0 | – | – | – | – | – | –
33 | Cl.Fc1ccccc1COc1ccc(Nc2ncnc3ccc(-c4nnc(C(F)(F)F)o4)cc23)cc1Cl [GW424170] | 0 | 19 | 0 | 0 | 3 | 0 | 0 | 3 | 0 | 19 | – | – | – | – | – | –
34 | CS(=O)(=O)CCNCc1nc(-c2ccc3ncnc(Nc4ccc(OCc5cccc(F)c5)c(Cl)c4)c3c2)cs1.Cl [GW583340] | 0 | 5 | 0 | 13 | 0 | 0 | 0 | 0 | 0 | 1 | – | – | – | – | – | –
